From PubChem BioAssay AID434973 (Sanford-Burnham Center for Chemical Genomics, 2010)
Among all 330,000 compounds or so, about 4,900 (1.5%) were called active. The sample holds actives, similar compounds and a random draw of the others, so the mix is not that of the screen.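 Rule for the calls: active = inhibition above about 50% at the single test dose (limit read from the data); inactive = the rest.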

Target: Sentrin-specific protease 7 (Homo sapiens) (UniProt Q9BQF6)
Experiment: SENP7 protease inhibitors, primary screen, biochemical, luminescence, uHTS (AID 434973);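 note: plate controls were DMSO with enzyme for no effect and no enzyme buffer wells for full effect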
Conditions: recombinant SENP7, Z-RLRGG-aminoluciferin luminescence, 40 min; at 5 µM; stronger effect = higher value

inhibition, inactive:
O=C1C2C3C=CC(C3)C2C(=O)N1c1ccc(S(=O)(=O)Nc2nccs2)cc1 (stereo unspecified) 4.27%
CCOC(=O)NNc1cc(C(F)(F)F)ccn1 13.9%
Cc1ccc(Nc2nnc(SC(C)C(=O)NC3CC3)s2)cc1 (stereo unspecified) 7.35%
O=C(N/N=C/c1cccc(O)c1)c1cc2c(ccc3ccccc32)o1 -13.1%
Cc1ccc(NC(=O)CSCC(=O)Nc2sccc2C#N)cc1 1.52%
CN(CC(=O)Nc1ccc(Cl)cc1)CC(=O)Nc1cccc2ccccc12 -3.2%
C/C(CC(=O)Nc1ccc(N(C)C)cc1)=N\NC(=O)c1ccccc1F -1.56%
Nc1nc(C23CC4CC(CC(C4)C2)C3)cs1 3.32%
CC(=O)Nc1ccc(S(=O)(=O)Nc2cc(C)cn(Cc3ccc(C)cc3)c2=O)cc1 2.97%
CCCc1cc(=O)oc2c(C)c(OCC(=O)N3CCC(C(=O)O)CC3)ccc12 -6.34%
Cc1ccc(/C=N/NC(=O)C(NC(=O)c2ccccc2)c2n[nH]c(=O)c3ccccc23)cc1 (stereo unspecified) 0.556%
O=C(Nc1ccc(S(=O)(=O)N2CCCCC2)cc1)C1CCN(C(=O)c2ccc(F)cc2)CC1 -13.9%
CS(=O)(=O)N1CCN(C(=O)CSc2ccccc2)CC1 -0.93%
COC(=O)C1(C)NC(c2ccccc2OC)C2C(=O)N(c3ccccc3)C(=O)C21 (stereo unspecified) -1.56%
CCOc1cc(/C=C/c2nc3ccccc3c(=O)[nH]2)cc(Br)c1OC -1.26%
O=C(COC(=O)c1c2c(nc3ccccc13)CCCC2)c1ccc(Br)s1 14.3%
CC1=NNC(=O)C1CCC(=O)N/N=C(\C)c1ccc(Cl)cc1 (stereo unspecified) 0.851%
Cc1ccccc1C(=O)NC(=S)Nc1ccc(N2CCN(C(=O)c3ccccc3)CC2)cc1 -6.96%
CC(C)n1cnc2c(NCc3ccccc3)cc(N[C@@H](CO)Cc3ccccc3)cc21 35.9%
O=C(O)CCCN1C(=O)c2ccccc2Sc2ncccc21 -1.32%
O=C(COC(=O)c1ccco1)Nc1ccc(Cl)cn1 4.97%
COc1cccc(COC(=O)C2CCN(S(=O)(=O)c3ccc(Cl)cc3)CC2)c1OC 11.2%
CCOCCCNC(=O)C1(O)c2cc(Br)ccc2NC(=O)N1c1ccc(C)c(C)c1 (stereo unspecified) 8.05%
CNC(=O)c1c(NC(NC(=O)c2ccco2)C(=O)c2ccc(Cl)cc2)sc2c1CCCC2 (stereo unspecified) 3.25%
COC(=O)[C@]1(Cc2ccccc2)N[C@H](CN(C)S(=O)(=O)c2ccc(F)cc2)[C@@H]2C(=O)N(Cc3ccccc3)C(=O)[C@@H]21 1.87%
O=[N+]([O-])c1ccc2c(c1)Nc1nc3ccccc3nc1N2 -3.53%
O=S(=O)(NCCCc1ccccc1)c1ccc(Br)cc1 5.53%
O=C(O)c1ccc(/C=N/Nc2nc(N3CCCCC3)nc(N3CCCCC3)n2)cc1 -3.32%
Cc1ccccc1N/N=C/c1ccc(N2CCOCC2)cc1 -3.84%
CO[C@@H]1[C@@H](OC(N)=O)[C@@H](O)C(Oc2ccc3c(O)c(NC(=O)c4ccc(O)c(CC=C(C)C)c4)c(=O)oc3c2C)OC1(C)C (stereo partly specified) -1.54%
Cc1cc2nc(-c3ccc(NC(=O)c4cccnc4)cc3)oc2cc1C -3.95%
Cc1cccc(NC(=O)CSCC(=O)Nc2nnc(C3CC3)s2)c1 4.12%
O=C(OCc1ccc([N+](=O)[O-])cc1)C1CC(=O)N(Cc2ccccc2Cl)C1 (stereo unspecified) 2.69%
CCCCC(CC)C(=O)Nc1ccc(Cl)cn1 (stereo unspecified) -1.33%
CCc1cc(=O)oc2cc(OCC(=O)N3CCCc4ccccc43)ccc12 -13.1%
CCc1cc(C(=O)Nc2nnc(C3CC3)s2)sc1C -5.93%
COc1ccc(/C=C2\SC(=S)N(CC(=O)NNC(=O)c3ccncc3)C2=O)cc1 5.57%
COC(=O)c1ccc(NC(=O)CSc2nnc(Cc3cccn3C)n2-c2ccc(F)cc2)cc1 9.96%
O=c1ccnc(Nc2ccc(Cl)cc2)[nH]1 3.66%
CCCCn1c(N)c(N(CCC(C)C)C(=O)CC2OC(=O)c3ccccc32)c(=O)[nH]c1=O (stereo unspecified) 0.323%
CC(=O)Nc1ccc(NC(=O)CSc2nnc(COc3ccccc3C)n2CC2CCCO2)cc1 (stereo unspecified) 5.76%
Cc1nc2ccc(C(=O)N/N=C/c3ccc(O)cc3)cc2[nH]1 0.319%
CCOC(=O)N1CCC(NC(=O)CN2C(=O)COc3ccc(C(C)(C)C)cc32)CC1 -10.5%
CCOC(=O)c1cnc2c(c(C)nn2CC)c1Cl -8.37%
Cc1cc(C)nc(SCc2cn3c(C)cc(C)nc3n2)n1 3.49%
COc1ccc(-c2csc(NC(=O)COC(=O)Cc3ccc(Cl)cc3Cl)n2)cc1 4.91%
O=C(COC(=O)c1ccccn1)NNC(=O)c1ccc(Br)cc1 8.04%
Cc1cc(C(=O)NNC(=O)c2ccccc2O)c(C)o1 9.67%
O=C1CN(C(=O)c2ccccc2F)C(c2ccc(F)cc2)c2cc(F)ccc2N1 (stereo unspecified) -0.54%
COc1cccc(/C=N\Nc2nncc(-c3ccccc3)n2)c1 24.7%
CC(C)CCOc1ccc(C(=O)C[N+]2(C)CCOCC2)cc1 0.789%
Cc1ccc(NC(=O)c2cc(-c3ccccc3O)n[nH]2)cc1C -11.8%

inhibition, active:
O=C(COc1ccc2oc3c(c2c1)CCCC3)Nc1ccccn1 89.1%
CNc1nc(Nc2ccc(C)c(Cl)c2)nc(N)c1[N+](=O)[O-] 99.9%
Oc1ccccc1-c1cc(-c2ccc(Cl)cc2)n[nH]1 92%
Fc1ccccc1-c1cc2cc3c(cc2cn1)OCO3 77.3%
Brc1ccc(-c2nnc(-c3ccccc3)o2)o1 57.6%
O=C(Nc1ccccc1)c1ccc2c(c1)OCCCO2 90.7%
CCCCOc1ccc(-c2nnc(-c3ccco3)o2)cc1 80.5%
COc1ccc(C(=O)Nc2ccccc2C(=O)N/N=C/c2ccc(O)c(OC)c2)cc1 101%
Nc1ccc2nn(-c3ccc(Cl)cc3)nc2c1 57.3%
COc1ccc2nc(Nc3nc4cc5c(cc4s3)OCCO5)sc2c1 52.6%
Cc1nc2cc(NC(=O)Nc3cccc(F)c3)ccc2n1C 96.5%
O=C(Nc1ccccc1)c1ccc(NC(=O)c2cccs2)cc1 67.8%
CN1C(=O)/C(=C\c2cc(Br)cs2)c2ccccc21 80.9%
O=C(Nc1ccncc1)c1cc2ccccc2o1 60.6%
